# Compounds with a hit are over-represented: about 2.4% of the library has one in this group of screens.
# MITF act – activators of MITF-driven TRPM1 promoter reporter, primary screen, cell-based, SK-MEL-5, luciferase, single point; SK-MEL-5 TRPM1-promoter luciferase, 24 h; % of positive control, neutral wells = 0; 300,000 tested, 0.75% active; activation, % at 12.5 µM;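 active means mean activation of at least 80% with every replicate also reaching 80%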;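 further: 0% = neutral control wells and 100% = parthenolide positive control wells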
# Wnt bcat act – Wnt/beta-catenin pathway activators, primary screen, cell-based, plate reader, single point; Wnt/beta-catenin reporter cell assay, activator; 300,000 tested, 1.2% active; activation, % at 9.35 µM; in the data active means activation above about 30%, passing the limit was not always enough;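 further: 0% = neutral control wells and 100% = positive control wells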
# DYRK1A inh – rat Dyrk1A kinase inhibitors, primary screen, biochemical, single point, plate reader; ADP-Glo luminescence, NFATc1 peptide; inhibition, % at 12.5 µM; 310,000 tested, 0.43% active;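 further: plate controls were vehicle with enzyme for no effect and no enzyme for full effect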
# NSD2 inh – NSD2 histone methyltransferase inhibitors, primary screen, biochemical, AlphaScreen, single concentration, set 2; Histone-lysine N-methyltransferase NSD2 (Homo sapiens), O96028; inhibition, % at 12.5 µM; AID 743445, 2014; NSD2 peptide methylation, 120 min; 310,000 tested, 0.54% active
# Target sequence (O96028 whole entry, looked up): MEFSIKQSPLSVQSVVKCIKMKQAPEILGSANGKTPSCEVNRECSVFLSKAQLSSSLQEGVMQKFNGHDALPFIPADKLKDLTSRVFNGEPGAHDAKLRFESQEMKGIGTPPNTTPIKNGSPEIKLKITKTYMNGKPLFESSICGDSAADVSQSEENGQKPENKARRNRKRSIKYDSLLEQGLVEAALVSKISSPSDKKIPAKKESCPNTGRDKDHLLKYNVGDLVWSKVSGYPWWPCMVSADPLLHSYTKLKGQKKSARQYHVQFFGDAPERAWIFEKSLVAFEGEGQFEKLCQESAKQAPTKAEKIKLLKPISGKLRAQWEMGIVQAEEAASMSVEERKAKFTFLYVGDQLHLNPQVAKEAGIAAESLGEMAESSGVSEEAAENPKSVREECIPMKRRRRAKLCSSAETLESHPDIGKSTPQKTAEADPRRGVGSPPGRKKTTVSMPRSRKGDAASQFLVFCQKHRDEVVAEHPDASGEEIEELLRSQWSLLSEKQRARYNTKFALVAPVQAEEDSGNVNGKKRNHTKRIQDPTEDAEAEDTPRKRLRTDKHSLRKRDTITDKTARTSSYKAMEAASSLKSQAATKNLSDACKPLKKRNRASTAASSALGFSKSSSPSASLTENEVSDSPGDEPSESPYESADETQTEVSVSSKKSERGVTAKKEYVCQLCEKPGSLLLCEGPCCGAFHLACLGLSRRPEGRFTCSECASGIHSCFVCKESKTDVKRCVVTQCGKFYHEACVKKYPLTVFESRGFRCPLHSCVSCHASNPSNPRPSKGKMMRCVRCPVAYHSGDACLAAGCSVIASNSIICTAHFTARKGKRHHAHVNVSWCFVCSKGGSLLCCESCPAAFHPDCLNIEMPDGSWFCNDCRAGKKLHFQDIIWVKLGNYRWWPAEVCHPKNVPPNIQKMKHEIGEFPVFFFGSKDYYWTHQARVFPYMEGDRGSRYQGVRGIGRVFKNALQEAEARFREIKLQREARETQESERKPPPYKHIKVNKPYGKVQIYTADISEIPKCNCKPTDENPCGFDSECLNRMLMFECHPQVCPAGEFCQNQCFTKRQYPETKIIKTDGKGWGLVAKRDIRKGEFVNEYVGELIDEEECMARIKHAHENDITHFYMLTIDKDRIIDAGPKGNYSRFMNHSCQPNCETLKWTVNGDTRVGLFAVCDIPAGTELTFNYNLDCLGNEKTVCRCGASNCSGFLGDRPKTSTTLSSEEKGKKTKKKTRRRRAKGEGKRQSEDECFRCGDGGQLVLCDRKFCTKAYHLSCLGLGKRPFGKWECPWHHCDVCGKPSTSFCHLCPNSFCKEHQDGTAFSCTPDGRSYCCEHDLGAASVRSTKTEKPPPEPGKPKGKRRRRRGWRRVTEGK
# miR122 inh – miR-122 Renilla sensor signal increase in Huh7, primary screen, miR-122 inhibitor project, cell-based, single point, plate reader; Huh7 miR-122 Renilla luciferase sensor, 48 h; neutral wells = 0, positive control = 100; activation (reporter increase), % at 12.5 µM; 340,000 tested, 0.3% active;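 active means mean replicate activation score at least 90 and every replicate individually at or above 90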;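 further: higher luciferase means less miR-122 activity so hits act as miR-122 inhibitors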
# INS-1E GSIS act – GLuc luminescence reporter in INS-1E cells, primary screen for activators of glucose-dependent secretion of insulin. activation, % at 16.6 µM. AID 743287, 2014. 370,000 tested, 0.61% active. INS-1E GLuc reporter insulin secretion, 2-3 h;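 active means lowest replicate activation of at least 40%, so every replicate reaches that level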;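 further: 0% = median of neutral control wells and 100% = median of IBMX positive control wells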
# * marks the source's active call; other numbers are inactive results; ? = inconclusive; / = no result given; [ ] = another dose, or the depositor's remark. Unless noted, no stated cut-off is given here; in the data, active means inhibition above about 50%; inactive means the rest.
SMILES,MITF act,Wnt bcat act,DYRK1A inh,NSD2 inh,miR122 inh,INS-1E GSIS act
N/C(=N\OC(=O)COc1ccc(Br)cc1)c1cccnc1,24,5,-8,-3,-6,-7
Cc1ccc(C(=O)CC(=O)c2ccccc2)cc1,/,18,2,-2,/,-1
COc1ccc(NC(=S)c2ccccc2)cc1,83*,16,-1,0,-5,0
COc1ccc(-c2cc(C(=O)NC(C)C)no2)cc1,105*,/,0,-1,2,-1
O=C(Nc1cnc2ccccc2c1)N1CCCCC1,94*,/,10,0,-3,/
O=C(/C=C/c1ccccc1)Nc1scc(-c2ccccc2)c1C(=O)O,40,15,2,0,/,-21
CNc1nc(OCC#N)nc(N2CCCCC2)n1,6,0,1,-2,/,44*
CO[C@H]1CN(C)C(=O)c2cc(NC(=O)c3cccc(F)c3)ccc2OC[C@@H](C)N(CC2CC2)C[C@H]1C,/,/,/,/,/,9
Cc1ccccc1-c1ccc2c(c1)O[C@@H](CN(C)C)[C@H](C)CN([C@@H](C)CO)S2(=O)=O,/,/,/,/,13[16.7 µM],-10
COc1ccc2c3c(n(C)c2c1)[C@H](CO)N(C(=O)c1cnccn1)CC31CN(C)C1,/,/,/,/,/,5
Cc1ccn2c(C(=O)c3ccc(Cl)cc3)cnc2c1,?,43*,4,-2,-2,/
CCCCc1c(-c2ccccc2OC)ncn1Cc1ccccc1C,/,-1,/,/,/,186*
CCC(=O)N1CC[C@@H]2[C@@H](CO)Nc3ccc(-c4ccc(OC)cc4)cc3[C@@H]21,/,/,/,/,-1[16.7 µM],35
O=c1c(-c2ccccc2)c(-c2ccccc2)oc2cc(O)cc(O)c12,2,-2,46,10,/,-19
CC1OC(Nc2ccc(N=Nc3ccccc3)cc2)C(O)C(O)C1O (stereo not drawn),16,1,2,/,1,-1
COc1ccc(C(=O)N/N=C\c2ccoc2)cc1,-2,5,-4,0,/,5
Cc1csc(NC(=O)Cc2c[nH]c3ccccc23)n1,93*,/,-4,5,4,/
CCCC(=O)N1CCC2(CC1)CN[C@@H](CO)c1c2c2ccc(OC)cc2n1C,/,/,/,/,/,-6
C[C@@H]1CN([C@@H](C)CO)C(=O)Cc2cc(NC(=O)Nc3cccc4ccccc34)ccc2O[C@H]1CN(C)Cc1ccc2c(c1)OCO2,/,/,/,/,-7[16.7 µM],-15
C[C@H](CO)N1C[C@H](C)[C@@H](CN(C)S(=O)(=O)c2cn(C)cn2)Oc2cc(C3=CCCC3)ccc2S1(=O)=O,/,/,/,/,-2[16.7 µM],-5
N#Cc1cccc(-c2ccc(C3[C@H]4CNC[C@@H]3N4C(=O)Nc3ccccc3F)cc2)c1 (stereo partly drawn),/,/,/,/,/,-24
COC(=O)N/N=C\c1c(C)nn(-c2ccccc2)c1Cl,56,17,11,-2,-3,4
O=C(c1ccccc1)c1nnc(-c2ccccc2F)o1,/,61*,-9,-2,1,/
CN(c1ncc(C(F)(F)F)cc1Cl)n1cc(C(N)=O)c2ccccc2c1=O,11,/,11,110*,-1,/
C[C@@H]1CN([C@H](C)CO)S(=O)(=O)c2ccc(/C=C/c3ccccc3)cc2O[C@@H]1CN(C)CC1CC1,/,/,/,/,-2[16.7 µM],10
SMILES,MITF act,Wnt bcat act,DYRK1A inh,NSD2 inh,miR122 inh,INS-1E GSIS act
c1ccc(-c2noc(CCC3CCCC3)n2)cc1,102*,6,3,-1,-4,22
Cc1ccc2nc(N3CCN(C(=O)CCC(=O)O)CC3)nc(-c3ccccc3)c2c1,-12,-3,1,-9,11,5
Cc1ccc(OC(=O)c2cccc([N+](=O)[O-])c2)c(-n2nc3ccccc3n2)c1,76,43*,2,18,-4,-31
COc1ccc(NC(=O)Nc2ccc3c(c2)C(=O)N([C@@H](C)CO)C[C@@H](C)[C@H](CN(C)CC2CCCCC2)OCCCC[C@H](C)O3)cc1,/,/,/,/,-13[16.7 µM],9
Oc1[nH]c2c(Cl)cc(Cl)cc2c1N=NC(=S)NCC1CCCO1 (stereo not drawn),-36,/,-1,-2,/,/
O=C(Nc1ccon1)c1ccc(N2CCCCC2)c([N+](=O)[O-])c1,91*,29,7,8,/,-4
O=c1c(C(c2ccccc2)c2c(O)sc3ccccc3c2=O)c(O)sc2ccccc12,5,-6,-6,6,/,56*
C/C=C/c1cnc2c(c1)C(=O)N([C@H](C)CO)C[C@H](C)[C@@H](CN(C)C(=O)C1CCC1)O2,/,/,/,/,8[16.7 µM],1
COc1cccc(NC(=O)CN(C)C(=O)Cn2[nH]c(=O)c3ccccc3c2=O)c1,-2,-3,-3,-3,-3,41*
CCOC(=O)c1cccc(-c2ccc(C=O)o2)c1,25,-2,15,3,-1,49*
COCC(=O)N(C)C[C@@H]1Oc2cc(C#CC(C)(C)O)ccc2S(=O)(=O)N([C@@H](C)CO)C[C@@H]1C,/,/,/,/,/,6
Cc1nc(-c2ccc(C(=O)Nc3ccc(F)cc3)cc2)cs1,10,43*,-2,-3,-7,4
Cc1cc(=O)[nH]c2c1c(C)nn2C1CCCC1,3,2,27,5,1,53*
CN[C@H]1C[C@@H](c2ccccc2)N(C(C)=O)C[C@H]1CO,/,0,/,/,-4,42*
Cc1ccc(NC(=O)Cc2nc(COC(=O)c3c(F)cccc3Cl)cs2)cc1,2,0,-6,-2,8,-24
C[C@H](CO)N1C[C@H](C)[C@H](CN(C)C(=O)c2ccncc2)OCCCC[C@H](C)Oc2ccc(NS(=O)(=O)c3ccc(Cl)cc3)cc2C1=O,/,/,/,/,2[16.7 µM],-7
Cc1nn(-c2ccccc2)c(C)c1C(=O)OCC(=O)N(C)c1ccccc1,9,-2,/,-1,/,6
Cc1ccc(C(=O)OCC(=O)N2C(C)CCCC2C)cc1S(=O)(=O)N1CCCCC1 (stereo not drawn),-3,2,5,-12,/,0
CCCNC(=O)N1CC(=O)N2[C@H](C1)[C@@H](c1ccc(-c3ccccc3)cc1)[C@@H]2CO,/,/,/,/,/,17
CCc1sc(C(=O)N2CCc3ccccc32)cc1C,64,39*,2,0,/,4
C(=NN=Cc1c[nH]c2ccccc12)c1c[nH]c2ccccc12,/,46*,/,1,0,8
Cc1cc(C)c(NC(=O)COC(=O)C23CC4CC(CC(O)(C4)C2)C3)c(Cl)c1,0,4,-2,4,1,/
Cc1ccccc1-c1nnc(-c2ccccc2C)o1,58,47*,-1,-2,-2,/
COc1ccc(C(CC(=O)c2ccc(C)cc2)Nc2ccc([N+](=O)[O-])cc2)cc1 (stereo not drawn),12,8,/,0,/,18
CC[C@@H]1C/C=C\C[C@@H](c2ccccc2)NC(=O)CCC(=O)N1,/,/,/,/,/,7
O=C1/C(=C/c2cccc(F)c2)CSc2sccc21,-1,/,2,-3,-3,43*
Cc1ccccc1-c1nc(-c2cccnc2)no1,/,48*,2,0,-1,/

# Source: PubChem BioAssay
